# Data from PubChem BioAssay AID1159580 (chemical genetic matrix, 2015).
# The whole screen tested about 5,500 compounds, of which about 2,000 (36%) were called active. Not shown: some 18% with an inconclusive outcome. The list shows a part of the results. Values without a mark were called inactive. No stated cut-off is given here; in the data, active means normalized growth mostly below about 0.91 (no sharp cut-off); inconclusive means no clear call, values can overlap the other calls; inactive means mostly above about 0.92.
# Assay: chemical genetic growth profiling, strain panel (AID 1159580);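 further: tested at 20 µM; growth read once vehicle control cultures reached saturation at 30 °C; 1 = growth at the plate median or of vehicle wells; lower values mean less growth of the strain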
# Conditions: growth OD
# [1] = S. cerevisiae deletion strains, locus YDL101C, strain DUN1, hits give low values
# [2] = S. cerevisiae deletion strains, locus YHR030C, strain SLT2, hits give low values
smiles,measurement,setting,value
O=C1NC(c2c(F)cccc2Cl)Nc2ccccc21 (stereo unspecified),normalized growth,"S. cerevisiae deletion strains, locus YAL013W, strain DEP1, hits give low values",1.01
same,normalized growth,"S. cerevisiae deletion strains, locus YBR229C, strain ROT2, hits give low values",1.01
same,normalized growth,"S. cerevisiae deletion strains, locus YCL061C, strain MRC1, hits give low values",1.03
same,normalized growth,[1],1.02
same,normalized growth,"S. cerevisiae deletion strains, locus YDL134C, strain PPH21, hits give low values",1
same,normalized growth,"S. cerevisiae deletion strains, locus YDR150W, strain NUM1, hits give low values",0.987
same,normalized growth,"S. cerevisiae deletion strains, locus YEL061C, strain CIN8, hits give low values",1
same,normalized growth,"S. cerevisiae deletion strains, locus YGR078C, strain PAC10, hits give low values",1.03
same,normalized growth,"S. cerevisiae deletion strains, locus YGR229C, strain SMI1, hits give low values",0.988
same,normalized growth,[2],1
same,normalized growth,"S. cerevisiae deletion strains, locus YHR087W, strain rtc3, hits give low values",1.02
same,normalized growth,"S. cerevisiae deletion strains, locus YJL187C, strain SWE1, hits give low values",1
same,normalized growth,"S. cerevisiae deletion strains, locus YJR043C, strain POL32, hits give low values",0.998
same,normalized growth,"S. cerevisiae deletion strains, locus YJR075W, strain HOC1, hits give low values",0.998
same,normalized growth,"S. cerevisiae deletion strains, locus YKL190W, strain CNB1, hits give low values",1.01
same,normalized growth,"S. cerevisiae deletion strains, locus YLR039C, strain RIC1, hits give low values",0.94
same,normalized growth,"S. cerevisiae deletion strains, locus YLR058C, strain SHM2 (second series), hits give low values",1.02
same,normalized growth,"S. cerevisiae deletion strains, locus YLR085C, strain ARP6, hits give low values",0.984
same,normalized growth,"S. cerevisiae deletion strains, locus YLR262C, strain YPT6, hits give low values",0.926
same,normalized growth,"S. cerevisiae deletion strains, locus YML094W, strain GIM5, hits give low values",1.05
same,normalized growth,"S. cerevisiae deletion strains, locus YMR219W, strain ESC1, hits give low values",1
same,normalized growth,"S. cerevisiae deletion strains, locus YMR263W, strain SAP30, hits give low values",0.978
same,normalized growth,"S. cerevisiae deletion strains, locus YNL153C, strain GIM3, hits give low values",1.01
same,normalized growth,"S. cerevisiae deletion strains, locus YNL298W, strain CLA4 (second series), hits give low values",0.979
same,normalized growth,"S. cerevisiae deletion strains, locus YNL322C, strain KRE1, hits give low values",1
same,normalized growth,"S. cerevisiae deletion strains, locus YNR030W, strain Alg12, hits give low values",1.02
same,normalized growth,"S. cerevisiae deletion strains, locus YPL055C, strain LGE1, hits give low values",1
same,normalized growth,"S. cerevisiae deletion strains, locus YPL241C, strain CIN2, hits give low values",1.04
same,normalized growth,"S. cerevisiae deletion strains, locus YPR135W, strain CTF4, hits give low values",1.06
same,normalized growth,"S. cerevisiae strains, strain wild type, hits give low values",1.01
CC12CC[C@@H](O)CC1=CC[C@@H]1C2CCC2(C)C(=O)CC[C@@H]12 (stereo partly specified),normalized growth,"S. cerevisiae deletion strains, locus YAR019C, strain CDC15, hits give low values",1.01
same,normalized growth,"S. cerevisiae deletion strains, locus YBL105C, strain PKC1, hits give low values",1.01
same,normalized growth,"S. cerevisiae deletion strains, locus YBR135W, strain CKS1, hits give low values",1.02
same,normalized growth,"S. cerevisiae deletion strains, locus YBR136W, strain MEC1, hits give low values",1.01
same,normalized growth,"S. cerevisiae deletion strains, locus YBR160W, strain CDC28, hits give low values",1.02
same,normalized growth,"S. cerevisiae deletion strains, locus YDL017W, strain CDC7, hits give low values",1.02
same,normalized growth,"S. cerevisiae deletion strains, locus YDL028C, strain MPS1, hits give low values",1.02
same,normalized growth,[1],1
same,normalized growth,"S. cerevisiae deletion strains, locus YDL108W, strain KIN28, hits give low values",1.01
same,normalized growth,"S. cerevisiae deletion strains, locus YDL132W, strain cdc53, hits give low values",1.02
same,normalized growth,"S. cerevisiae deletion strains, locus YDL214C, strain PRR2, hits give low values",0.915
same,normalized growth,"S. cerevisiae deletion strains, locus YDR052C, strain DBF4, hits give low values",1.01
same,normalized growth,"S. cerevisiae deletion strains, locus YDR054C, strain cdc34, hits give low values",1.01
same,normalized growth,"S. cerevisiae deletion strains, locus YDR226W, strain ADK1, hits give low values",1.01
same,normalized growth,"S. cerevisiae deletion strains, locus YDR477W, strain SNF1, hits give low values",0.909
same,normalized growth,"S. cerevisiae deletion strains, locus YER123W, strain YCK3, hits give low values",0.822
same,normalized growth,"S. cerevisiae deletion strains, locus YER133W, strain GLC7, hits give low values",0.915
same,normalized growth,"S. cerevisiae deletion strains, locus YFL009W, strain cdc4, hits give low values",1.02
same,normalized growth,"S. cerevisiae deletion strains, locus YFL029C, strain CAK1, hits give low values",1.01
same,normalized growth,"S. cerevisiae deletion strains, locus YFR003C, strain YPI1, hits give low values",1.01
same,normalized growth,"S. cerevisiae deletion strains, locus YFR019W, strain FAB1, hits give low values",0.801
same,normalized growth,"S. cerevisiae deletion strains, locus YFR028C, strain CDC14, hits give low values",1.01
same,normalized growth,"S. cerevisiae deletion strains, locus YGR040W, strain KSS1, hits give low values",0.889
same,normalized growth,"S. cerevisiae deletion strains, locus YGR052W, strain FMP48, hits give low values",0.924
same,normalized growth,"S. cerevisiae deletion strains, locus YGR092W, strain DBF2, hits give low values",0.695
same,normalized growth,[2],0.787 (active)
same,normalized growth,"S. cerevisiae deletion strains, locus YHR079C, strain IRE1, hits give low values",0.96
same,normalized growth,"S. cerevisiae deletion strains, locus YHR082C, strain KSP1, hits give low values",0.95
same,normalized growth,"S. cerevisiae deletion strains, locus YHR205W, strain SCH9, hits give low values",0.852
same,normalized growth,"S. cerevisiae deletion strains, locus YIL147C, strain SLN1, hits give low values",1.01
same,normalized growth,"S. cerevisiae deletion strains, locus YJL095W, strain BCK1, hits give low values",0.815
same,normalized growth,"S. cerevisiae deletion strains, locus YJL128C, strain PBS2, hits give low values",0.973
same,normalized growth,"S. cerevisiae deletion strains, locus YJL157C, strain FAR1, hits give low values",0.893
same,normalized growth,"S. cerevisiae deletion strains, locus YJR016C, strain ILV3, hits give low values",1.02
same,normalized growth,"S. cerevisiae deletion strains, locus YJR066W, strain TOR1 (second series), hits give low values",0.848
same,normalized growth,"S. cerevisiae deletion strains, locus YJR066W, strain TOR1, hits give low values",0.901
same,normalized growth,"S. cerevisiae deletion strains, locus YKL048C, strain ELM1, hits give low values",0.957
same,normalized growth,"S. cerevisiae deletion strains, locus YKL067W, strain YNK1, hits give low values",0.924
same,normalized growth,"S. cerevisiae deletion strains, locus YKL101W, strain HSL1, hits give low values",0.913
same,normalized growth,"S. cerevisiae deletion strains, locus YKL193C, strain SDS22, hits give low values",1.01
same,normalized growth,"S. cerevisiae deletion strains, locus YKL203C, strain TOR2, hits give low values",0.92
same,normalized growth,"S. cerevisiae deletion strains, locus YLR113W, strain HOG1, hits give low values",0.996
same,normalized growth,"S. cerevisiae deletion strains, locus YLR133W, strain CKI1, hits give low values",0.904
same,normalized growth,"S. cerevisiae deletion strains, locus YLR403W, strain SFP1, hits give low values",0.801
same,normalized growth,"S. cerevisiae deletion strains, locus YML070W, strain DAK1, hits give low values",0.903
same,normalized growth,"S. cerevisiae deletion strains, locus YMR001C, strain CDC5, hits give low values",1
same,normalized growth,"S. cerevisiae deletion strains, locus YMR205C, strain PFK2 (second series), hits give low values",0.916
same,normalized growth,"S. cerevisiae deletion strains, locus YMR277W, strain FCP1, hits give low values",1.01
same,normalized growth,"S. cerevisiae deletion strains, locus YNL006W, strain LST8, hits give low values",1.02
same,normalized growth,"S. cerevisiae deletion strains, locus YNL020C, strain ARK1, hits give low values",0.908
same,normalized growth,"S. cerevisiae deletion strains, locus YNL161W, strain CBK1, hits give low values",1.02
same,normalized growth,"S. cerevisiae deletion strains, locus YNL183C, strain NPR1, hits give low values",0.95
same,normalized growth,"S. cerevisiae deletion strains, locus YNL207W, strain RIO2, hits give low values",1.01
same,normalized growth,"S. cerevisiae deletion strains, locus YNL222W, strain SSU72, hits give low values",1.02
same,normalized growth,"S. cerevisiae deletion strains, locus YNL307C, strain MCK1 (second series), hits give low values",0.787
same,normalized growth,"S. cerevisiae deletion strains, locus YOL078W, strain AVO1, hits give low values",1
same,normalized growth,"S. cerevisiae deletion strains, locus YOL136C, strain PFK27, hits give low values",0.838
same,normalized growth,"S. cerevisiae deletion strains, locus YOR061W, strain CKA2, hits give low values",0.861
same,normalized growth,"S. cerevisiae deletion strains, locus YOR119C, strain RIO1, hits give low values",0.938
same,normalized growth,"S. cerevisiae deletion strains, locus YOR231W, strain MKK1, hits give low values",0.912
same,normalized growth,"S. cerevisiae deletion strains, locus YOR329C, strain SCD5, hits give low values",1.02
same,normalized growth,"S. cerevisiae deletion strains, locus YPL031C, strain PHO85, hits give low values",0.899
same,normalized growth,"S. cerevisiae deletion strains, locus YPL153C, strain RAD53, hits give low values",0.921
same,normalized growth,"S. cerevisiae deletion strains, locus YPL204W, strain HRR25, hits give low values",0.853
same,normalized growth,"S. cerevisiae deletion strains, locus YPL209C, strain IPL1, hits give low values",1.02
same,normalized growth,"S. cerevisiae deletion strains, locus YPL256C, strain CLN2, hits give low values",1.07
same,normalized growth,"S. cerevisiae deletion strains, locus YPR025C, strain CCL1, hits give low values",1.02
same,normalized growth,"S. cerevisiae deletion strains, locus YPR106W, strain ISR1, hits give low values",0.998
same,normalized growth,"S. cerevisiae deletion strains, locus YPR111W, strain DBF20, hits give low values",1
same,normalized growth,"S. cerevisiae deletion strains, strain NNK1, hits give low values",1
same,normalized growth,"S. cerevisiae deletion strains, strain TSCII, hits give low values",1.01
